Most compounds without a hit are left out; they make up all but 19% or so of the library.
DT40 TDP1 CPT: qHTS for Inhibitors of human tyrosyl-DNA phosphodiesterase 1 (TDP1): qHTS in cells in presence of CPT. chicken DT40 Tdp1-/-;hTDP1 cells + 20 nM CPT, ATP luminescence, 48 h. Potency, µM (doses to about 46.2 µM), usual class: inhibitors. 12% of 420,000 active; further: nearly all actives have a fitted effect of over 55% in size
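Chicken DT40 Tdp1-/- cells stably complemented with human TDP1 were seeded at 400 cells/well in medium containing 20 nM camptothecin, exposed to pin-transferred compounds, and grown at 37 °C for at least 48 hr. Viability was read as ATP luminescence.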
HT1080NT lethal: qHTS for induction of synthetic lethality in tumor cells producing 2HG: qHTS for the HT-1080-NT fibrosarcoma cell line | HT-1080-NT fibrosarcoma viability, CellTiter-Glo ATP luminescence, 48 h | Potency, µM (highest dose often 46.1 µM), actives largely listed as cytotoxic | 1.6% of 360,000 active | AID 686970, 2013;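 further: NT is the 2HG producing partner of a matched IDH1 knockdown line; nearly all actives have a fitted effect of over 55% in size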
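Viability by CellTiter-Glo luminescence after 48 h compound exposure at 37C of HT-1080-NT cells (750/well, RPMI, 5% FBS). % activity scaled between DMSO wells and medium-only wells, then curve-fitted and categorized by curve class.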
IL-1B inflam inh: qHTS for Inhibitors of Inflammasome Signaling: IL-1-beta AlphaLISA Primary Screen; THP-1 LPS/ATP IL-1B secretion, AlphaLISA, 16 h; active compounds read low; activity change, % at 57.5 µM; 4.7% of 360,000 active; AID 743279, 2014; in the data active means activity change below about -50%; inconclusive means mostly about -30% to -49%
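THP-1 cells pretreated 1 hr with compounds (up to 57.5 uM final), then stimulated with LPS (250 ng/mL final) plus ATP (1.25 mM final); secreted IL-1B measured by AlphaLISA after 16 hr, decreased signal indicating inhibition.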
DT40 TDP1 no CPT: qHTS for Inhibitors of human tyrosyl-DNA phosphodiesterase 1 (TDP1): qHTS in cells in absence of CPT; DT40 Tdp1-/- hTDP1 cells, no CPT, ATP luminescence, 48 h; Potency, µM (series often up to 46.2 µM), actives largely listed as inhibitors; 15% of 420,000 active; further: nearly all actives have a fitted effect of over 55% in size
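Chicken DT40 Tdp1-/- cells stably complemented with human TDP1 were seeded at 400 cells/well with DMSO in place of 20 nM camptothecin. After compound pinning, cells grew at least 48 hr at 37 °C; viability read by CellTiter-Glo luminescence.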
HT1080 IDH1KD tx: qHTS for induction of synthetic lethality in tumor cells producing 2HG: qHTS for the HT-1080-IDH1KD cell line. Potency, µM (top dose mostly 46.1 µM), actives largely listed as cytotoxic. AID 686971, 2013. HT-1080 IDH1 knockdown viability, ATP luminescence, 48 h. 2% of 360,000 active
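Assay cells: HT-1080 with IDH1 knockdown, 750 per well, RPMI/5% FBS. Exposure: 48 h at 37 °C following 2 h pre-incubation. Read: CellTiter-Glo luminescence; fitted concentration-response, curve class assigned.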
Numbers stand for hits; - = inactive; ? = inconclusive; . = not tested or not shown; [ ] = remark or other dose. Unless noted, the call rests on the fitted dose curve; in most records, active means well fitted curve in the direction sought with a large enough effect; inconclusive means small, poorly fitted or top-dose-only effect, or another doubt; inactive means no such curve, though single readings can be large; an effect the other way counts as inactive or inconclusive.

SMILES | DT40 TDP1 CPT | HT1080NT lethal | IL-1B inflam inh | DT40 TDP1 no CPT | HT1080 IDH1KD tx
CCn1c2ccccc2c2nc3cc(C(=O)O)ccc3nc21 | - | ? | -56 | - | ?
Cc1c(Cl)ccc2sc(NC(=O)c3ccc(S(=O)(=O)N4CCCC4)cc3)nc12 | - | . | . | - | .
CC(CN(C)Cc1ccccc1)OC(=O)c1cccc(F)c1 (stereo not drawn) | - | - | - | ? | -
CC(=O)N(Cc1ccc(F)cc1)C1=C(NCc2ccccc2)C(=O)c2ccccc2C1=O | 1.6µM | 4.5µM | -93 | 1.3µM | 5µM
CCN1C(=O)CSC1=NC12CC3CC(CC(C3)C1)C2 | ? | - | -66 | ? | -
COc1ccc(CNC(=O)[C@@H](Cc2ccccc2)NC(=O)CC[C@H]2O[C@@H](n3ccc(=O)[nH]c3=O)[C@H](O)[C@@H]2O)cc1 | - | - | - | - | -
Cn1c(-c2ccc(F)cc2)cnc1NCc1cccc(F)c1 | ? | - | - | 18µM | ?
O=C(NCC(=O)N1CC(O)CC1C(=O)N1CCCC1C(=O)OCc1ccccc1)OCc1ccccc1 (stereo not drawn) | ? | - | - | - | ?
FC(F)(F)c1nc2ccccc2n2c(-c3c(Cl)cccc3Cl)nnc12 | 26µM | - | - | 21µM | -
COc1cc(NC(=O)c2ccc(C(=O)Nc3cc(OC)c(Cl)cc3OC)cc2)c(OC)cc1Cl | - | . | . | - | .
Fc1ccc(-c2csc(=Nc3cccc(C(F)(F)F)c3)n2Cc2ccc3c(c2)OCO3)cc1 | 13µM | . | . | 13µM | .
NS(=O)(=O)c1cc(C(=O)OCC(=O)Nc2ccc(Cl)cc2[N+](=O)[O-])ccc1Cl | - | - | - | - | -
Cc1ccc(CN2CCSc3ccc(C(=O)Nc4ccc(C)cc4)cc32)cc1 | 16µM | . | . | 16µM | .
COc1cccc(CNc2ncnc3sc(C(=O)N4CCOCC4)c(C)c23)c1OC | -[9.04 µM] | . | . | - | .
Cc1cccc([C@@H]2[C@@H]3C(=O)N(Cc4ccccc4)C(=O)[C@@H]3[C@]3(C)C(=O)N(c4ccc(C(F)(F)F)cc4)C(=O)N23)c1 | ? | ? | ? | ? | -
O=c1ccc2nc3ccccc3sc-2c1 | 0.65µM | ? | -102 | 1.5µM | ?
COc1ccc(C2CC(c3cccs3)=NN2C(=O)CSC2=NCCS2)cc1 (stereo not drawn) | - | - | -81.0 | ? | -
CCOC(=O)C(=O)c1csc(NC(=O)COc2ccc(N(C)S(=O)(=O)c3ccc(F)cc3)cc2)n1 | - | - | - | - | -
CCOC(=O)[C@]12CCCC=C1N(Cc1cccc3ccccc13)C(=O)[C@H](CC(=O)NCc1cccc3ccccc13)C2 | ? | - | - | ? | -
COC(=O)C1=CN(c2ccccc2OC)C(N)=C(C#N)C1c1cccc([N+](=O)[O-])c1 (stereo not drawn) | 0.82µM | 2.31µM | - | 1.3µM | 1.84µM
COc1cccc(CNC(=O)C2CSC3(C)CCC(=O)N23)c1 (stereo not drawn) | - | - | - | - | -
O=C(NN1C(=O)NC2(CCCCC2)C1=O)c1ccc(-c2ccc([N+](=O)[O-])cc2)o1 | 20.6µM | - | - | 20.6µM | -
O=C1N=C(N2CCCC2)S/C1=C\c1ccccc1 | - | - | - | - | -
CCCn1cc2c(c1-c1cccc(C)c1)c(=O)n(C)c(=O)n2C | ? | - | - | ? | -
Cc1ccc2c(c1)C(c1ccccc1)N(C(=O)c1c(F)cccc1Cl)CC(=O)N2 (stereo not drawn) | ? | - | - | - | -
SMILES | DT40 TDP1 CPT | HT1080NT lethal | IL-1B inflam inh | DT40 TDP1 no CPT | HT1080 IDH1KD tx
CCn1nc(C)cc1-c1nnc(Sc2ncc([N+](=O)[O-])s2)n1C | 0.58µM | 10µM | -99 | 0.58µM | 21µM
CC1CC(C)C(=NNC(N)=O)C(C(O)CC2CCC(=O)NC2=O)C1 (stereo not drawn) | 1.64µM | - | - | 2.31µM | ?
C=C1CCC[C@]2(C)C[C@H]3OC(=O)C(CNC(CC)CO)[C@H]3CC12 (stereo partly drawn) | ? | ? | -98 | 18µM | 21µM
Cn1c(=O)c([N+](=O)[O-])c(NCCCn2ccnc2)c2ccccc21 | - | - | . | - | -
COc1ccc(OCc2nc3c4cc(OC)c(OC)cc4nc(=S)n3[nH]2)cc1 | 6.5µM | - | - | 6.5µM | -
CCOc1ccc(N(C)S(=O)(=O)c2cc(-c3cc(C)no3)ccc2CC)cc1 | ? | - | - | 18µM | -
CC(=O)Nc1ccc(NC(=O)Cc2ccc(S(=O)(=O)N3CCCCC3)cc2)cc1 | - | - | - | - | -
Cc1nn(-c2ccc(N3CCCC3)nn2)c(C)c1CCC(=O)Nc1ccc(F)c(Cl)c1 | 18µM | . | . | 26µM | .
CCOC(=O)C1CCN(C(=O)CCc2nnc3ccc(N4CCC(C)CC4)nn23)CC1 | 18µM | - | - | ? | -
COc1cc(NS(=O)(=O)c2ccc3c(c2)C(C)(C)C(=O)N3C)cc(OC)c1 | - | - | - | - | -
Cc1cc(C)c2c(=O)c(C#N)coc2c1 | - | - | - | - | -
N#Cc1ccc(C(=O)N2CCN(S(=O)(=O)c3ccc(Cl)s3)CC2)cc1 | ? | -[9.24 µM] | - | ? | -
CCn1cc(S(=O)(=O)c2ccccc2)c(=O)c2cc(F)c(N3CCCC3)cc21 | 21µM | . | . | ? | .
CC1CCCC/C1=N\NC(=S)Nc1cccnc1 (stereo not drawn) | - | - | - | - | -
NC(=O)c1cccc(-c2coc3c(C(=O)NC4CCCCC4)cccc23)c1 | ? | ? | - | 8.2µM | ?
COc1ccc(O)c(C(=O)c2cc(C(=O)NCCc3ccccc3)c(=O)n(CCc3ccccc3)c2)c1 | 18µM | - | - | 15µM | -
CC(C)CN(CC(C)C)C(=S)Nc1ccc(Cl)cc1 | - | - | - | ? | ?
Clc1ccc(C2=NN(c3ccccc3)C(c3ccco3)C2)cc1 (stereo not drawn) | - | - | - | - | -
COc1ccc(-n2c(=O)c(CCc3ccccc3)nc3cnc(N4CCN(C)CC4)nc32)cc1 | - | . | . | - | .
Cc1ccccc1Cn1c(CN2CCCC(C)C2)nc2c1c(=O)n(C)c(=O)n2C (stereo not drawn) | 8.2µM | . | . | 5.8µM | .
N=c1occ(C(=O)c2cc(F)ccc2O)cc1C(=O)NC1CCCCC1 | ? | - | - | ? | -
CN(Cc1ccccc1F)C(=O)c1ccccc1Sc1ccccc1C#N | ? | - | -66 | ? | -
Cc1cc(C)nc(NC(N)=NC(C)c2ccccc2)n1 (stereo not drawn) | ? | ? | ? | 16µM | -
